KKLEB tox: cytotoxicity in KKLEB CF airway cells, primary screen, cytotoxicity control for CF NF-kB inhibitor project, cell-based, uHTS, fluorescence assay plates; activity change (cytotoxicity), % at 5 µM; 0.36% of 360,000 active; KKLEB CF airway cells viability, ATPlite luminescence, overnight; stronger effect = lower value; cells stimulated with P. aeruginosa culture filtrate;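 active = corrected activity change at or below -50% at 5 µM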
CF NFkB inh: inhibitors of PAF-induced NF-kB signaling, primary screen, cell-based, GFP fluorescence, uHTS; KKLEB NF-kB-GFP reporter, GFP fluorescence overnight; inhibition, % at 5 µM; 0.86% of 360,000 active;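 active = at least 50% inhibition at 5 µM, scaled per plate between neutral and stimulator controls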;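 note: PAF is a Pseudomonas aeruginosa culture filtrate used as stimulus; plate controls were PAF-stimulated DMSO wells for no effect and unstimulated DMSO wells for full effect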
HIF-2a block: HIF-2a reporter inhibitors, primary screen, luminescence, 786-0 RCC cells; inhibition, % at 18.8 µM; 0.72% of 360,000 active; 786-0 RCC cells HIF-2a reporter, luciferase luminescence, overnight; AID 624352, 2012;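 active = inhibition of the luminescence signal of 40% or more relative to plate controls, in a single-dose primary screen at 18.75 µM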
ABHD5 PLIN5 PPI: ABHD5-PLIN5 interaction inhibitors, primary screen, cell lysate, split luciferase complementation, luminescence; inhibition, % at 4 µM; AID 602281, 2012; Split G. princeps luciferase complementation, 4 h; 0.78% of 360,000 active; Perilipin-5 (Homo sapiens) + 1-acylglycerol-3-phosphate O-acyltransferase ABHD5 (Homo …;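 active = inhibition above the mean inhibition across every tested compound plus 3 SD, cut at about 22% in these data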;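 note: 0% = DMSO only wells and the 100% control is not disclosed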
Peg3 prom inh: Peg3 promoter-driven luciferase inhibitors, primary screen, cell-based, HeLa, luciferase luminescence; HeLa PEG-Prom luciferase reporter, overnight; inhibition, % at 20 µM; 1.7% of 360,000 active;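 active = inhibition of at least 50% at 20 µM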
Mdm2-MdmX inh: inhibitors of human Mdm2-MdmX association, primary screen, cell-based, luminescence, split luciferase, SaOS-2, uHTS | Protein Mdm4 (Homo sapiens) + E3 ubiquitin-protein ligase Mdm2 (Homo sapiens), … | SaOS-2 split-luciferase Mdm2/MdmX complementation | inhibition, % at 8 µM | 3% of 330,000 active;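 active = inhibition of at least 50% at 8 µM in the primary screen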
CF NFkB inh conf: inhibitors of PAF-induced NF-kB signaling, retest, confirmation, cell-based, GFP fluorescence, single concentration; inhibition, % at 5 µM; 64% of 1,300 active; shares compounds with CF NFkB inh; KKLEB CF airway cells, overnight; in the data active = inhibition above about 40%;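 note: stimulus PAF is a Pseudomonas aeruginosa filtrate and not platelet activating factor; plate controls were DMSO wells with stimulus for no effect and unstimulated DMSO wells for full effect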
ABHD5-PLIN5 conf: ABHD5-PLIN5 interaction inhibitors, confirmation, biochemical, luminescence. 67% of 2,200 active. shares compounds with ABHD5 PLIN5 PPI. inhibition, % at 4 µM; in the data active = inhibition above about 23%;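 note: 0% = DMSO vehicle wells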
HNF4 counter: HNF4 dimerization inhibitors, counter-screen for ABHD5-PLIN5 interaction inhibitor project, biochemical, split-luciferase complementation, luminescence; 77% of 2,200 active; shares compounds with ABHD5 PLIN5 PPI; inhibition, % at 4 µM;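 active = mean inhibition across replicate wells exceeding the computed hit threshold, cut at about 13% in these data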;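 note: light from luciferase halves that rejoin when HNF4 fusion proteins dimerize; 0% = DMSO only wells and the 100% control is not given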
Target sequence (P41235 whole entry, looked up, the tested form may be a part): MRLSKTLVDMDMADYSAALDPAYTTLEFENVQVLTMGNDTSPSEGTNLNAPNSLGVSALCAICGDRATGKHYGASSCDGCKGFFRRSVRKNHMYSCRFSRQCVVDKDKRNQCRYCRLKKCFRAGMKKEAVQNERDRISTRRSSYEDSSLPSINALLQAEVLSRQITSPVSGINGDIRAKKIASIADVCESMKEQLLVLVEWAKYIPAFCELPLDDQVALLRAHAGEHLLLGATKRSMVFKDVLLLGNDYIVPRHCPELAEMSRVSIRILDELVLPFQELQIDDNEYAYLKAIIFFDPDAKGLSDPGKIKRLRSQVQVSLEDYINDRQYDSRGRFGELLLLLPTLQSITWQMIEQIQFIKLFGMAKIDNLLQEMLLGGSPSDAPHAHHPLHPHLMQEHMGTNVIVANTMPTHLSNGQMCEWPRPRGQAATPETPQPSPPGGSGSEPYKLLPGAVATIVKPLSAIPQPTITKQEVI
* = called active by the depositor; / = not tested or not shown; ! = not active in a repeat. Sampled rows, rich in hits. Any-hit rate of the full collection: about 4.6%.

SMILES | KKLEB tox | CF NFkB inh | HIF-2a block | ABHD5 PLIN5 PPI | Peg3 prom inh | Mdm2-MdmX inh | CF NFkB inh conf | others
OCCSc1nc(-c2ccccc2)nc2ccc(F)cc12 | -5.1 | -16.3 | -5.5 | 6.2 | -1.2 | -1.6 | /
CN(C)c1ccc(C(=O)c2ccccc2)cc1 | -3.3 | -0.4 | -191.6 | 5.3 | -209.0 | -11.8 | /
Cc1cn(-c2cc(C(=O)Nc3ccc(C)c(NC(=O)C(=O)c4c[nH]c5ccccc45)c3)cc(C(F)(F)F)c2)cn1 | -0.4 | 50.2*! | 24.2 | -5.0 | 28.7 | 46.0 | 21.2
c1ccc(-n2ncc3c(NCc4cccnc4)ncnc32)cc1 | -3.8 | 9.6 | -163.6 | 0.0 | -201.0 | -41.3 | /
O=[N+]([O-])c1ccc(Cl)cc1Sc1cccc2cccnc12 | -8.4 | 8.5 | 24.1 | 3.3 | 20.3 | 26.5 | /
COc1ccc(/C=C/C(=O)c2cc(F)ccc2OC(=O)c2ccccc2OC)cc1OC | -22.8 | 70.6* | 75.7* | 62.7* | 52.2* | / | 42.5* | ABHD5-PLIN5 conf=77.6*;HNF4 counter=59.9*
Nc1c(Cl)cc(C2=NCCn3nc4cc(C(F)(F)F)ccc4c32)cc1Cl | -3.5 | -2.0 | 17.4 | 6.4 | 13.0 | -7.0 | /
Cc1ccc(Cc2cnc(NC(=O)/C(C#N)=C/c3ccc(-c4ccccc4[N+](=O)[O-])o3)s2)cc1 | -49.6 | 51.5* | 10.5 | -8.9 | 36.4 | -0.5 | -1.9
Cc1cccnc1C(NC(=O)C1CCN(CCCOc2ccccc2)CC1)c1ccc(F)cc1 (stereo not drawn) | 7.5 | -3.0 | -8.2 | 0.0 | -9.2 | / | /
O=C(CSc1ccc2ccccc2n1)N/N=C/c1ccc(O)cc1 | -9.0 | 5.6 | -15.7 | -4.5 | -57.5 | -18.1 | /
CC(C)C[C@H]1CNC(=S)N1C[C@H]1CCCN1C[C@H](Cc1ccccc1)N1C[C@H](Cc2ccc(O)cc2)N(CC2CCCCCC2)C1=S | -46.9 | 61.2* | -7.3 | 4.4 | 98.6* | / | 44.0*
C=C1C(=O)[C@]23C[C@H]1CCC2[C@]1(C)C(=O)CC[C@@](C)(C(=O)O)C1C[C@@H]3O (stereo partly drawn) | -13.2 | 70.7* | 13.3 | 46.4* | 61.1* | / | 85.8* | ABHD5-PLIN5 conf=40.8*;HNF4 counter=100.4*
CC(=NNC(=S)N1CCCCC1)c1cccc(C)n1 | 25.9 | -34.8 | -109.7 | -12.8 | -27.3 | / | /
COc1ccc(Cl)cc1NC(=O)CN(C)C(=O)c1cc(-c2ccncc2)nc2ccccc12 | -36.5 | 60.6* | 6.3 | 4.5 | 42.3 | 33.5 | 10.0
CCCCCCn1c(=O)n2n(c1=O)[C@@H]1CN(S(=O)(=O)c3ccc(C)cc3)C[C@]1(O)[C@@H](OC(=O)NCc1ccc(OC)c(OC)c1)C2 | -13.1 | 34.2 | 1.8 | -20.5 | 30.3 | / | /
CCCCOC(=O)/C=C\C(=O)NC(N)=O | -10.3 | 56.8* | 31.7 | 51.0* | 11.3 | 7.6 | -15.2 | ABHD5-PLIN5 conf=70.9*;HNF4 counter=57.5*
O=C(Nc1cccc(C(F)(F)F)c1)C1Cc2c(-c3ccccc3)ccnc2O1 (stereo not drawn) | 6.4 | -15.8 | 0.9 | -10.2 | 18.7 | / | /
CCOC(=O)N1CCN(CC(=O)Nc2ccc([N+](=O)[O-])cc2C(=O)Nc2ccccc2F)CC1 | -5.5 | 66.9* | 9.9 | -4.7 | 63.7* | 33.1 | 26.3
CCOC(=O)[C@]12CCCC=C1N(CCC1=CCCCC1)C(=O)[C@H](CC(=O)NCCCN1CCCC1=O)C2 | / | / | -11.1 | 4.4 | / | / | /
O=[N+]([O-])c1ccc(O)c(C2CCCCC2)c1 | -19.0 | 63.7* | 10.5 | -4.9 | 38.5 | / | 93.3*
N#Cc1c(-c2ccc(Cl)cc2)n(O)c2ccccc12 | -34.4 | 52.4* | -91.6 | -8.2 | -14.4 | / | 76.5*
NC(=O)c1sc2nccc(Nc3ccccc3)c2c1N | 4.4 | 73.0* | -15.3 | -6.5 | -40.6 | 39.6 | 72.9*
O=C(/C=C/c1cccc([N+](=O)[O-])c1)NC(=S)Nc1ccc(CN2CCOCC2)cc1 | -33.9 | 67.4* | 13.5 | 0.1 | 21.2 | 4.4 | 54.9*
COc1ccc(C(=O)NC(=O)CSc2n[nH]c(N)n2)cc1 | 5.1 | -21.0 | 7.3 | -4.2 | -3.6 | -4.3 | /
Oc1ccc(C[C@H]2CN([C@@H](Cc3ccc(O)cc3)CN3CCC[C@@H]3CN3C(=S)NC[C@@H]3Cc3ccccc3)C(=S)N2CC2CCCCCC2)cc1 | -35.5 | 58.1* | -29.3 | 16.0 | 100.7* | / | 19.6
SMILES | KKLEB tox | CF NFkB inh | HIF-2a block | ABHD5 PLIN5 PPI | Peg3 prom inh | Mdm2-MdmX inh | CF NFkB inh conf | others
CC(C)(O)C#Cc1ccc(N2C(c3ccsc3)=Cc3ccc(F)cc3C2c2c[nH]c3ccc(C#N)cc23)cc1 (stereo not drawn) | / | / | -30.7 | -0.8 | / | / | /
CC(=O)c1c(O)cc(O)c(C(C)=O)c1O | -11.2 | 58.9* | -3.0 | 3.7 | 5.1 | 8.4 | 52.4*
CCOC(=O)C1=C(C)Nc2sc(C(=O)c3ccc(C)cc3)c(N)c2C1c1ccc(C(=O)OC)cc1 (stereo not drawn) | -4.0 | -55.7 | 13.1 | 0.0 | 3.6 | 39.1 | /
COc1ccc(CN2C[C@H]3CCCN3c3cc(Br)ccc3S2(=O)=O)cc1 | -6.5 | 52.8* | 10.4 | -8.3 | 11.1 | 47.8 | 56.2*
O=C(C=Cc1ccccc1O)c1ccccc1O | -44.9 | 71.3* | -4.8 | 73.5* | 19.0 | / | 12.8 | ABHD5-PLIN5 conf=98.0*;HNF4 counter=90.5*
O=C(c1ccc(O)c(Br)c1)c1cc(Br)ccc1O | 8.3 | 65.9* | -1.6 | -5.2 | 35.6 | / | 60.9*
CC1=C(C(=O)Nc2ccc(C(=O)NCCCN3CCCCC3C)cc2)SCCO1 (stereo not drawn) | -6.8 | 17.9 | 14.6 | 1.1 | -10.2 | / | /

Compound activity from PubChem.
